Source: PubChem
SMARCA2 act: SMARCA2 (BRM) function activators, primary screen, cell-based, luminescence, high throughput. MG213 cells, MMTV-luciferase reporter, dexamethasone, overnight. activation, % at 9.1 µM. 370,000 tested, 1% active; in the data active = activation above about 7.8%
hgDAF-12 ag: H. glycines DAF-12 receptor agonists, primary screen, cell-based, luminescence, HEK293, GAL4 fusion, UAS-luciferase | Nuclear hormone receptor DAF-12 (Heterodera glycines), GAL4 fusion | HEK293 GAL4-hgDAF12 UAS-luciferase reporter, agonist luminescence; normalized to butyrate control | activation, % at 6.8 µM | 370,000 tested, 1.8% active | AID 687014, 2013;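 active = activation above a cutoff set at the mean of all screened compounds plus 3 SD, cut at about 10% in these data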
DAX1 inh-1: DAX1 (NR0B1) inhibitors on StAR promoter, primary screen, cell-based, luminescence, SF-1 (NR5A1), full-length DAX-1; HEK293T StAR-luciferase reporter, SF-1/DAX-1 repression relief; 370,000 tested, 1.1% active; inhibition, % at 6.8 µM;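 active = inhibition above the mean over all tested compounds plus 3 SD, cut at about 3.6% in these data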;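 note: higher inhibition means more luminescence from relief of DAX-1 repression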
DAX1 inh-2: DAX1 (NR0B1) inhibitors, primary screen, cell-based, HEK293, Gal4-DAX1, luciferase luminescence; inhibition, % at 6.75 µM; Nuclear receptor subfamily 0 group B member 1 (Homo sapiens), P51843; 340,000 tested, 0.99% active; HEK293 Gal4-DAX1 luciferase reporter; AID 504766, 2011;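 active = inhibition above the mean over all tested compounds plus 3 SD, cut at about 4.2% in these data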;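 note: inhibition shows as a rise in luminescence from relieved DAX1 repression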
ssDAF-12 act: S. stercoralis DAF-12 nuclear receptor activators, primary screen, cell-based, luminescence, HEK293, GRIP1 co-expression, lit1-tk-luc; HEK293 ssDAF-12/GRIP1 lit1-tk-luc reporter; % of 3 µM dafachronic acid response; activation, % at 6.8 µM; AID 652126, 2013; 370,000 tested, 1% active;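 active = activation above the mean over all tested compounds plus 3 SD, cut at about 0.9% in these data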
hcDAF-12 act: H. contortus DAF-12 nuclear receptor activators, primary screen, cell-based, luminescence, HEK293, lit1-tk-luc reporter | HEK293 hcDAF-12 lit1-tk-luc reporter; 0% DMSO, 100% Δ7-dafachronic acid | activation, % at 6.8 µM | 370,000 tested, 1.4% active | AID 652067, 2013;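 active = activation above the mean of all tested compounds plus 3 SD, cut at about 5.5% in these data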
SMARCA2 act conf: SMARCA2 (BRM) function activators, confirmation, cell-based, luminescence, triplicate. shares compounds with SMARCA2 act. MG213 cells, MMTV-luciferase with dexamethasone, overnight; MG213 cells expressing E1A, Rb sequestered; DMSO wells 0%, reference activator 100%. activation, % at 9.1 µM. 3,500 tested, 30% active. AID 652260, 2013;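 active = activation above its plate's cutoff, the mean activation of tested wells plus 3 SD, cut at about 7.9% in these data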
GAL4-VP16 Luc: GAL4-VP16 luciferase reporter activation, counter-screen for SMARCA2 (BRM) activator project, cell-based, pG5luc, luminescence, high throughput. HEK293 GAL4-VP16 pG5luc reporter; scaled: DMSO wells 0%, SAHA wells 100%. activation, % at 9.1 µM. 3,500 tested, 41% active. AID 686939, 2013. shares compounds with SMARCA2 act;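 active = activation above the solvent-only control well mean plus 3 SD, averaged across control plates, cut at about 5.2% in these data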
LXR ag: LXR agonists, Gal4 luciferase reporter, confirmation, counter-screen for hcDAF-12 agonist project, cell-based, luminescence, HEK293, H. contortus campaign; shares compounds with hcDAF-12 act; HEK293 Gal4-LXR tk-luc reporter, 24 h; normalized: DMSO 0%, positive control 100%; activation, % at 6.8 µM; 3,400 tested, under 10 active;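 active = mean percent activation of the reporter above a cutoff set as the average over tested compounds plus their standard deviation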
Target sequence (P55055 whole entry, looked up, the tested form may be a part): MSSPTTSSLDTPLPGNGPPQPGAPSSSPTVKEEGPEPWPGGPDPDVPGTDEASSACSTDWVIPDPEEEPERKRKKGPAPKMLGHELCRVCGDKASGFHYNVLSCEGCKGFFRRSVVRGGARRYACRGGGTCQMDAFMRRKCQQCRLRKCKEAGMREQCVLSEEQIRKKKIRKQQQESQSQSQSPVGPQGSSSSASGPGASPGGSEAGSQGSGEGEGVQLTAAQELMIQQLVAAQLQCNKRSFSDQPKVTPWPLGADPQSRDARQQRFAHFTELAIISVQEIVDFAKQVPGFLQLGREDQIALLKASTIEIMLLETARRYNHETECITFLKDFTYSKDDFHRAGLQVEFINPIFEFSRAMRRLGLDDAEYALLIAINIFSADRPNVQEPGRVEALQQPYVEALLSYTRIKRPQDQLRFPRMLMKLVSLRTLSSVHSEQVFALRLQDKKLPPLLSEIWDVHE
hcDAF12 conf: H. contortus DAF-12 receptor agonists, confirmation, cell-based, luminescence, HEK293, lit1-tk-luc, triplicate. activation, % at 6.8 µM. HEK293 hcDAF-12 lit1-tk-luc reporter; % of Δ7-dafachronic acid response. shares compounds with hcDAF-12 act. 3,400 tested, 61% active. AID 743032, 2013;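 active = mean activation across triplicate tests above the threshold derived from the earlier primary screen, cut at about 5.5% in these data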
hgDAF12 conf: H. glycines DAF-12 receptor agonists, confirmation, cell-based, luminescence, HEK293, GAL4-LBD fusion; 3,300 tested, 80% active; AID 743050, 2013; shares compounds with hgDAF-12 ag; activation, % at 6.8 µM; HEK293 GAL4-hgDAF12 luciferase reporter, agonist mode; percent of butyrate response;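 active = mean activation over triplicate wells above the hit cutoff derived from the earlier primary screen, cut at about 11% in these data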
LXRb DAF12 ctr: LXR agonists, Gal4 luciferase reporter, confirmation, counter-screen for hgDAF-12 agonist project, cell-based, luminescence, HEK293, H. glycines campaign | shares compounds with hgDAF-12 ag | 24 h | activation, % at 6.8 µM | 3,300 tested, under 10 active | AID 743051, 2013;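 active = mean activation of the triplicate above a set limit carried over from the primary screen, none filed active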
Numbers stand for hits; n = inactive; x = no result given; ! = not confirmed by another sample. Most compounds without a hit are left out; they make up all but 4.8% or so of the library.

SMILES	SMARCA2 act	hgDAF-12 ag	DAX1 inh-1	DAX1 inh-2	ssDAF-12 act	hcDAF-12 act	SMARCA2 act conf	GAL4-VP16 Luc	others
COc1cccc(-n2c(CN3CCOCC3)nc3ccc([N+](=O)[O-])cc3c2=O)c1	11.0	n	n	n	n	n	n	n
c1ccc2c(CN3CCOCC3)c[nH]c2c1	n	n	n	n	n	7.0	x	x	LXR ag=n;hcDAF12 conf=n
CC(=O)Nc1ccc(S(=O)(=O)N2Cc3cnnn3-c3ccccc3C2C#N)cc1 (centres undefined)	9.7	n	3.7	n	n	n	n	n
CCCCn1nnnc1C(c1cccc2ccccc12)N1CCC2(CC1)C(=O)NCN2c1ccccc1 (centres undefined)	n	n	n	x	n	n	x	x
CCC(N)Cc1c[nH]c2ccccc12 (centres undefined)	n	n	n	n	n	7.2	x	x	LXR ag=n;hcDAF12 conf=n
CC(=NCc1ccco1)c1c(O)n(-c2ccccc2)c(=O)[nH]c1=O	n	n	n	n	n	n	x	x
CC(=O)NC(C)Cc1ccccc1 (centres undefined)	n	n	n	n	n	n	x	x
CCC1CCCCN1CC(=O)c1ccc(OC(F)F)cc1 (centres undefined)	14.0	n	n	n	n	n	n	n
COc1ccc(O)c(CN2CCCC(C(=O)c3sccc3C)C2)c1 (centres undefined)	n	n	n	n	n	n	x	x
COc1ccc2c(c1)/C(=C/c1cnc[nH]1)C(=O)N2	17.3	n	n	n	1.1	n	10.7	n
COc1ccc(Br)cc1CN1CCN(CCO)CC1	n	n	n	n	n	n	x	x
Cc1ccc(-c2nn(Cc3ccccc3)cc2C=O)cc1	n	n	n	n	n	9.4	x	x	LXR ag=n;hcDAF12 conf=n
CC(=O)n1cc(C=C2C(=O)NC(=O)NC2=O)c2ccccc21	n	n	n	n	n	9.8	x	x	LXR ag=n;hcDAF12 conf=n
O=C(NC1CN2CCC1CC2)c1cc(-c2ccc(Cl)cc2)nc2ccccc12 (centres undefined)	10.6	n	n	x	n	n	n	n
ClCCN(CCCl)c1ccc(-n2cnc3c(Cl)ncnc32)cc1	16.1	n	n	n	n	n	n	n
CCOC(=O)c1c(C)[nH]c(C)c1C(=O)C(Cc1ccccc1)N(C)C (centres undefined)	n	n	n	n	n	n	x	x
O=C1c2ccccc2-c2cccc3cccc1c23	8.6	n	n	n	n	n	9.5	n
O=C(c1cc2cc(Br)ccc2[nH]1)N1CCC2(CC1)OCCO2	n	n	n	n	n	7.6	x	x	LXR ag=n;hcDAF12 conf=n
COc1ccc(N/N=C/c2c(O)n(-c3cccc(C)c3)c(=O)[nH]c2=O)cc1	n	n	n	n	n	n	x	x
COc1ccc(N2C(=O)CC(N3CC=C(c4ccccc4)CC3)C2=O)cc1 (centres undefined)	11.1	n	n	n	n	n	n	n
O=C1NC(=S)N(C2CC2)C(=O)/C1=C/c1ccc2c(c1)CCN2CCCCl	n	n	n	n	n	n	x	x
CC(=O)OC1CC(OC2C(O)CC(OC3C(O)CC(OC4CCC5(C)C(CCC6C5CCC5(C)C(C7=CC(=O)OC7)C(O)CC65O)C4)OC3C)OC2C)OC(C)C1OC1OC(CO)C(O)C(O)C1O (centres undefined)	n	n	n	n	n	n	x	x
Cc1ccc2c(c1)N(CCC(=O)N1CCC3(CC1)OCCO3)C(=O)CO2	n	n	n	n	n	n	x	x
Cc1cc(C(=O)CS(=O)(=O)c2ccccc2)cc(C)c1OC(=O)N(C)C	13.0	13.8	4.0	n	n	n	n	8.8	hgDAF12 conf=n;LXRb DAF12 ctr=n
Cc1ccc(-n2c(O)c(C=Nc3ccccc3N)c(=O)[nH]c2=O)cc1C	n	n	4.4	n	n	7.8	x	x	LXR ag=n;hcDAF12 conf=n
SMILES	SMARCA2 act	hgDAF-12 ag	DAX1 inh-1	DAX1 inh-2	ssDAF-12 act	hcDAF-12 act	SMARCA2 act conf	GAL4-VP16 Luc	others
Nc1ccccc1C(=O)OCC(=O)N1CCc2ccccc21	8.7	n	n	n	n	n	n	7.5
COC(=O)C1=C(C)OC(N)=C(C#N)C12C(=O)Nc1ccccc12 (centres undefined)	n	n	n	n	n	n	x	x
O=c1[nH]c(=O)n(CC2CCCO2)c(O)c1/C=C1\C=Nc2ccccc21 (centres undefined)	n	n	n	5.4!	n	6.1	x	x	LXR ag=n;hcDAF12 conf=n
CCn1c(O)c(/C=N/NC(=O)c2ccccc2)c(=O)n(CC)c1=S	8.1	n	n	x	n	n	n	n
O=c1[nH]sc2cc(F)ccc12	13.2	n	n	n	n	n	10.7	n
CN1CC(C(=O)c2ccc(F)cc2)C(c2ccc(F)cc2)C1 (centres undefined)	n	n	n	n	n	n	x	x
Cc1ccc(S(=O)(=O)N2Cc3cnnn3-c3ccccc3C2C#N)cc1 (centres undefined)	n	n	n	n	n	n	x	x
CC(C)CCNC(=O)CN1C(=O)CN=C(c2ccccc2)c2ccccc21	n	n	n	n	n	n	x	x
O=C1NC(=O)C(CCc2ccncc2)(Cc2ccc([N+](=O)[O-])cc2)C(=O)N1	n	n	n	n	n	n	x	x
O=C(NC1(C(F)(F)F)Oc2ccccc2O1)N1CCC2(CC1)OCCO2	n	n	n	n	n	n	x	x
O=C1NC(=O)C(=Cc2ccc(OCCOc3ccc([N+](=O)[O-])cc3)cc2)C(=O)N1	n	n	n	n	n	n	x	x
